Results taken from PubChem BioAssay AID602440 (Sanford-Burnham Center for Chemical Genomics, 2012).
Out of some 360,000 compounds screened, about 2,300 (0.64%) were called active. No stated cut-off is given here; in the data, active means inhibition mostly above about 40% (no sharp cut-off); inactive means mostly below about 27%. What follows is part of a selection rich in actives, with near analogues and random picks from the rest.

molecular target: Sentrin-specific protease 8 (Homo sapiens) (UniProt Q96LD8); assay: blockers of SENP8 deneddylase activity – biochemical, fluorescence, Nedd8 protein substrate, uHTS, primary screen (AID 602440); conditions: recombinant SENP8, Nedd8 substrate fluorescence; at 20 µM; active compounds read high
Sequence (Q96LD8 whole entry, looked up): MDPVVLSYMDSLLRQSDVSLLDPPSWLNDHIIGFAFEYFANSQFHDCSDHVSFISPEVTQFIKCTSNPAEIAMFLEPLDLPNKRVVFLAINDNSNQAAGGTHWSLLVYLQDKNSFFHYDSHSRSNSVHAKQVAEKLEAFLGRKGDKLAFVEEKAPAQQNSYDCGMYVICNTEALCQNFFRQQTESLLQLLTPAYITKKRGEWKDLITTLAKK

SMILES	inhibition
CCOC(=O)N1CCN(c2c(NCCCN3CCCC(C)C3)c(=O)c2=O)CC1 (stereo not given)	21.3% (inactive)
COc1cc(C(F)(F)F)c(C(=O)N(C)c2ccc(Cl)cc2)cn1	-0.9% (inactive)
CCn1c2ccc(F)cc2c2nnc(SCCN3CCOCC3)nc21	11.3% (inactive)
NC(=O)c1ccc(N2CCOCC2)nc1	10.6% (inactive)
CCOc1ccc(C(c2c(C)[nH][nH]c2=O)c2c(C)[nH][nH]c2=O)cc1OCC	53.9% (active)
O=c1[nH]n2c(=O)c3c([nH]c2c1N=Nc1ccccc1)CCC3	46.3% (active)
O=C(CN1CCN(c2cccc(Cl)c2)CC1)Nc1ccc(S(=O)(=O)N2CCOCC2)cc1	15% (inactive)
CC(=O)c1ccc(OCC(=O)N(C)C2CCS(=O)(=O)C2)cc1 (stereo not given)	18.3% (inactive)
Cc1cc2c(C)nc(N/N=C/c3ccccc3)nc2o1	-29.4% (inactive)
C/C(=N\NC(=O)c1ccc(C)cc1)C1C(=O)c2ccccc2C1=O	38.5% (inactive)
COC(=O)c1nc2n(n1)C(c1ccc([N+](=O)[O-])cc1)C(C(=O)Nc1ccc(Cl)cc1)=C(C)N2 (stereo not given)	18.3% (inactive)
COC(=O)c1ccc2c(=O)n(CCN3CCOCC3)c(SCC(=O)Nc3cccc(OC)c3)nc2c1	14.9% (inactive)
COc1ccc2[nH]c3c(c2c1)CCN1C(=O)C(CC(=O)NCCc2ccccn2)C[C@H](C(=O)N2CCOCC2)[C@@]31C (stereo not given in full)	-3.3% (inactive)
CCC1CCCCN1C(=O)Nc1cccc(NC(=O)N2CCCCC2CC)c1 (stereo not given)	13% (inactive)
CC1=C/C(=N\OS(=O)(=O)c2ccccc2)C=CC1=O	52.9% (active)
CCN(CC)c1ccc(S(=O)(=O)N2CCCCC2)cc1NC(=O)C1=COCCO1	5.2% (inactive)
O=C(COC(=O)c1ccc(Br)o1)NC12CC3CC(CC(C3)C1)C2	10% (inactive)
COc1ccc2c(C(=O)c3ccc(C)cc3)n(CCC(N)=O)[n+]([O-])c2c1	2.6% (inactive)
Cc1cccc(N2CCN(c3ccc(C(N)=O)cc3[N+](=O)[O-])CC2)c1C	15.7% (inactive)
CC(C)[C@H](NC(=O)N1c2ccccc2NC(=O)[C@@H]1C(C)C)C(=O)N[C@H](C(=O)O)c1ccccc1	37% (inactive)
Cc1ccc(S(=O)(=O)NC(=O)COc2ccccc2C)cc1	12.8% (inactive)
O=S(=O)(c1ccc(-c2ccccc2)cc1)N1CCCC1	7.9% (inactive)
O=C(C[C@H]1C(=O)N(c2ccc(F)c(F)c2)C[C@@H]1Cc1ccccc1)Nc1ccccc1	1.6% (inactive)
COc1ccccc1CNC(=O)COC(=O)c1sc(C)nc1C	17.6% (inactive)
COc1cccc(NC(=O)CN(C)CC(=O)c2c(N)n(Cc3ccccc3)c(=O)n(C)c2=O)c1	0.5% (inactive)

SMILES	inhibition
CC1CCN(c2ccc(C(=O)NCc3ccc4c(c3)OCO4)cc2[N+](=O)[O-])CC1	20.8% (inactive)
CCOC(=O)c1ccc(N2C(=O)CC(N(C)Cc3ccccc3)C2=O)cc1 (stereo not given)	46.8% (active)
Cc1ccccc1C(=O)NNC(=O)CN1C(=O)c2ccccc2C1=O	21.1% (inactive)
Cc1ccc(S(=O)(=O)N2CCN(CC(=O)N/N=C/c3ccc(Br)s3)CC2)cc1	6% (inactive)
Clc1ccc(C2=CSC3=Nc4cccc5cccc(c45)N23)cc1	70.7% (active)
COc1ccccc1NC(=O)C1=C(C)Nc2nnnn2C1c1cccc(Br)c1 (stereo not given)	6% (inactive)
COc1ccc(C(=O)CCc2ccccc2O)c(OC)c1	9.3% (inactive)
COc1ccc(NC(=O)CCNS(=O)(=O)c2ccc3c(c2)c(=O)n(C)c(=O)n3C)cc1OC	9.5% (inactive)
COC(=O)CCCC1=CC2=CC(=O)C(C)(OC(=O)c3cccs3)C(=O)C2=CN1CC(C)C (stereo not given)	40.8% (active)
CC(C)(C)n1c(=O)[nH]c2c(c1=O)CCC2	16.6% (inactive)
COc1ccc(Br)cc1/C=N/Nc1ccc(S(=O)(=O)Nc2ccccc2C(=O)O)cc1[N+](=O)[O-]	46.4% (active)
CN(C)S(=O)(=O)c1cccc(-c2nn(-c3ccccc3)cc2/C=C2\SC(=S)N(CC(=O)O)C2=O)c1	44% (active)
COc1ccc(/C=C2/C(=O)OCc3cc(OC)c(OC)cc32)c(OC)c1	20.7% (inactive)
CC(C)(C)NC(=O)C(CCc1ccccc1)n1c(=O)c(-c2ccccc2)nc2ccccc21 (stereo not given)	-332% (inactive)
COc1ccc(NC(=O)CSc2nnnn2-c2cccc(OC)c2)cc1	10.5% (inactive)
CCn1cc(C(=O)NCC(=O)NC(C)(C)CO)c(=O)c2cc3c(cc21)OCO3	-75.3% (inactive)
Cc1ccc(N(Cc2ccccc2O)C(=O)c2ccccc2F)cc1	43.7% (active)
CC(C)C[C@H](NC(=O)N1CC(=O)Nc2ccccc21)C(=O)N[C@H](Cc1ccccc1)C(=O)O	28.1% (inactive)
O=C(NC(=S)N1CCCCC1c1cccnc1)c1ccccc1 (stereo not given)	46.4% (active)
NC(=O)COC(=O)c1cc(S(=O)(=O)N2CCN(c3ccccc3)CC2)ccc1Cl	14.7% (inactive)
Cc1cc(C)cc(OCC(=O)Nc2ccc(N3CCOCC3)cc2N2CCOCC2)c1	17.3% (inactive)
COc1ccc(C(=O)C(C)OC(=O)c2cccc(S(=O)(=O)Nc3c(C)n(C)n(-c4ccccc4)c3=O)c2)cc1 (stereo not given)	5.8% (inactive)
Cc1ccc(S(=O)(=O)N(CC(=O)NN=C2CCN(C)CC2)c2ccc(F)cc2)cc1	10.4% (inactive)
O=C(O)c1cc(S(=O)(=O)Nc2ccc3cn[nH]c3c2)ccc1Br	-90.8% (inactive)
CCc1nnc(NC(=O)CCN(c2ccc(C)cc2)S(=O)(=O)c2ccccc2)s1	14.8% (inactive)
